Screens: PubChem, National Center for Advancing Translational Sciences (NCATS)
SMN2 splice up: increases expression of the SMN2 splice variant; HEK293 SMN2-luciferase splicing reporter, luminescence, 30-36 h; Potency, µM (highest dose often 46.1 µM), usual class: activators; 210,000 tested, 2.8% active; AID 1458; also: nearly all actives have a fitted effect of over 55% in size
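HEK293 cells carry an SMN2 minigene-luciferase reporter in which exon 7 inclusion puts luciferase in frame. Cells were seeded at 2000 cells/well, attached for 10-12 hours, then exposed to compounds for 30-36 hours at 37C before ONE-Glo luminescence.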
ELG1 genotoxic: induces genotoxicity in HEK293T cells with luciferase-tagged ELG1; AID 504466; 330,000 tested, 1.3% active; HEK293T ELG1-luciferase reporter, luminescence, 16 h; Potency, µM (doses to about 46 µM), actives largely listed as activators; also: nearly all actives have a fitted effect of over 60% in size
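Cells (2,000/well) expressing the ELG1-luciferase fusion are dosed by pin tool and kept 16 hr at 37 °C, 5% CO2. Signal comes from ONE-Glo luciferase reagent after 30 min at room temperature.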
FLuc modulator: counter-screen for miR-21 project: firefly luciferase inhibitors or activators; P08659; purified FLuc, Km substrates, luminescence inhibition; Potency, µM (titrated, usually from 57.5 µM), actives largely listed as inhibitors; 360,000 tested, 6.9% active; AID 588342; also: nearly all actives have a fitted effect of over 55% in size
Target sequence (P08659 whole entry, looked up): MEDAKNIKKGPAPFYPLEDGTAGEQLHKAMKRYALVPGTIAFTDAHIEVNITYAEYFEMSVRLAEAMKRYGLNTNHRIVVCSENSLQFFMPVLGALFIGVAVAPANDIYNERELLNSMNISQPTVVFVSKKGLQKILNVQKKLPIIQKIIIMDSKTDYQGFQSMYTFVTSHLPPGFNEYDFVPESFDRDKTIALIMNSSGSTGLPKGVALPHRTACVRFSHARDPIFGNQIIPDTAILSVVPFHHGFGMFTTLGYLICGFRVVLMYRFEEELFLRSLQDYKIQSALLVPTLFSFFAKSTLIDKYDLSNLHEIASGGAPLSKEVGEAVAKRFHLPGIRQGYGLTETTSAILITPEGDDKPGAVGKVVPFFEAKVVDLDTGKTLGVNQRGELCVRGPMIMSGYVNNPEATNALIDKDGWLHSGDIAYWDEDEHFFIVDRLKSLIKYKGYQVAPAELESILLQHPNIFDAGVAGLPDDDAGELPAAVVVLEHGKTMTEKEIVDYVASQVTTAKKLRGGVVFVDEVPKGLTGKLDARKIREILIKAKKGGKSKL
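Purified P. pyralis luciferase, 10 nM final, with Km-level 10 uM D-luciferin and 10 uM ATP in 50 mM Tris acetate pH 7.5, 10 mM Mg acetate, 0.01% Tween-20, 0.05% BSA; 6-point qHTS titration about 60 µM downward; luminescence read.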
Rab9 promoter act: activators of Rab9 promoter; Huh7 Rab9 promoter-luciferase reporter, luminescence, 24 h; Potency, µM (series often up to 9.22 µM), actives largely listed as activators; 320,000 tested, 2.8% active; AID 485297; also: nearly all actives have a fitted effect of over 60% in size
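Cell-based reporter: Huh7 stable for Rab9 promoter-driven luciferase, plated in reduced-serum medium with 10% FBS at 1500 cells/well, compound-treated 24 h at 37 °C, luminescence read after 10 min reagent.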
Luc counter: Kinase-Glo luciferase inhibition (counter-screen); Potency, µM (series often up to 38.3 µM), actives largely listed as inhibitors; 200,000 tested, 0.28% active; Kinase-Glo luciferase, ATP luminescence, 8 min; Q27757; AID 1379; also: nearly all actives have a fitted effect of over 60% in size
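Light output from Kinase-Glo luciferase with luciferin and 10 uM ATP in 50 mM imidazole pH 7.2, KCl, MgCl2, Tween 20, BSA; compound pin-delivered, 8-min ambient incubation, then luminescence read.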
NPC1 promoter act: activators of NPC1 promoter; Huh7 NPC1 promoter luciferase reporter, 24 h; Potency, µM (top dose mostly 9.22 µM), actives largely listed as activators; 320,000 tested, 2.4% active; AID 485313; also: nearly all actives have a fitted effect of over 60% in size
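Luciferase expression driven by the NPC1 promoter was measured in stably transfected Huh7 cells after a 24 h compound incubation, using a luciferase reagent and a luminescence read.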
Each line names hits and unclear results; the compound was inactive in the other large screens. In the library only some 7.5% were active in any assay of this set; here they are far more common. Calls follow the shape of the dose curve; as a rule, active = well fitted curve in the direction sought with a large enough effect; inconclusive = small, poorly fitted or top-dose-only effect, or another doubt; inactive = no such curve, though single readings can be large; an effect the other way counts as inactive or inconclusive.

CCOc1ccc(Oc2nc(NCC(C)C)nc(OC)n2)nn1	ELG1 genotoxic inconclusive
Cc1cccc(C)c1Nc1nc2ccccc2o1	none
COC(=O)c1c(C)[nH]c(O)c1C=Nc1ccc(C(C)C)cc1	ELG1 genotoxic inconclusive, FLuc modulator 8.49µM, Rab9 promoter act inconclusive, NPC1 promoter act inconclusive
Cc1ccc(-n2ncc(Cl)c2C(=O)NC2CC2)cc1	ELG1 genotoxic inconclusive, FLuc modulator 11µM, Rab9 promoter act 1.8µM, NPC1 promoter act 3.2µM (no result: SMN2 splice up, Luc counter)
CCN(CC(=O)Nc1ccccc1OC)C(=O)COc1ccc2ccccc2c1	none
COc1ccc(CCNC(=O)COC(=O)c2ccc(C)s2)cc1	none (no result: SMN2 splice up, Luc counter)
Cc1cccc(OCCN2C(=O)C(=O)c3cccc(C)c32)c1	none
Cc1c(OCC(=O)NCCCn2ccnc2)ccc2c3c(c(=O)oc12)CCC3	none (no result: SMN2 splice up, Luc counter)
Cc1cc(C)c(S(=O)(=O)c2ccccc2C)c(OCCN(C)C)n1	none (no result: SMN2 splice up, Luc counter)
O=C(NCCc1ccc(Cl)cc1)c1n[nH]c2ccccc12	FLuc modulator inconclusive, Rab9 promoter act inconclusive
CNc1nc(SCc2ccccc2Cl)nc2c1CCCC2	none
Cc1ccc(N2CCN(/N=C/C(Cl)=C/c3ccccc3)CC2)cc1	none
CC1(C)CN=C(N(Cc2ccccc2)C(=O)Nc2ccccc2)S1	ELG1 genotoxic inconclusive, FLuc modulator 15.1µM, Rab9 promoter act inconclusive, NPC1 promoter act inconclusive
O=C(Nc1ccccc1Cl)c1ccc(F)c(S(=O)(=O)NCc2ccc(Cl)c(Cl)c2)c1	none (no result: SMN2 splice up, ELG1 genotoxic, Rab9 promoter act, Luc counter, NPC1 promoter act)
O=C(N/N=C\c1cccc(O)c1)c1ccncc1	none (no result: ELG1 genotoxic, FLuc modulator, Rab9 promoter act, NPC1 promoter act)
CCN(CC)S(=O)(=O)c1cc(NC(=O)CCNC(=O)c2ccco2)ccc1C	none (no result: SMN2 splice up, Luc counter)
COC(=O)C1=C(O)/C(=C\c2cc(C)n(-c3ccccc3C)c2C)N=C1C	FLuc modulator 1.1µM, Rab9 promoter act inconclusive, NPC1 promoter act inconclusive
CCOC(=O)c1sc2nc(-c3cccnc3)ccc2c1N	ELG1 genotoxic 2.6µM, FLuc modulator 0.48µM, Rab9 promoter act 0.5µM, NPC1 promoter act 0.45µM (no result: SMN2 splice up)
CCCc1cc(-c2n[nH]c(C)c2-c2ccc(C(=O)OCC)o2)c(O)cc1O	none
COc1ccc2nc(-n3c(O)c(C4=c5ccccc5=NC4=O)[nH]c3=S)sc2c1	FLuc modulator 11µM
Cc1cc(C(=O)COC(=O)c2n[nH]c3ccccc23)c(C)n1C	SMN2 splice up 2.8µM, ELG1 genotoxic 1.2µM, FLuc modulator 1.3µM, Rab9 promoter act 0.5µM, NPC1 promoter act 2.8µM
CCc1sc(C(=O)Nc2cccc(C(C)=O)c2)cc1C	SMN2 splice up inconclusive, FLuc modulator 10.7µM, Rab9 promoter act inconclusive
CC(=O)C1CCCN(C(=O)c2ccc3oc(CCc4ccccc4)nc3c2)C1 (stereo unspecified)	ELG1 genotoxic inconclusive, FLuc modulator inconclusive, Rab9 promoter act 2.5µM, NPC1 promoter act inconclusive (no result: SMN2 splice up, Luc counter)
CCn1nc(C(=O)NNS(=O)(=O)c2ccc(C)cc2)c2ccccc2c1=O	none (no result: SMN2 splice up, FLuc modulator, Rab9 promoter act, Luc counter, NPC1 promoter act)
O=C(CNC(=O)c1ccc(Cl)cc1Cl)OCCOc1ccccc1	FLuc modulator 17µM (no result: SMN2 splice up, Luc counter)
O=C1c2cccc3cccc(c23)C(=O)N1Cc1ccco1	none
Cc1cc(=O)[nH]c(N/N=C/c2ccccc2Cl)n1	none (no result: SMN2 splice up, Luc counter)
CC(C)c1ccc(/C(C(=O)O)=C(\O)C(=O)O)cc1	none (no result: ELG1 genotoxic, FLuc modulator, Rab9 promoter act, NPC1 promoter act)
O=C(Nc1nnc(-c2ccccc2)s1)c1ccccc1F	ELG1 genotoxic inconclusive, FLuc modulator 10.7µM, Rab9 promoter act 1.12µM, NPC1 promoter act 2.51µM (no result: SMN2 splice up, Luc counter)
O=C(Nc1ccccc1)N1CC2(CCN(S(=O)(=O)c3ccccc3)CC2)C1	none (no result: ELG1 genotoxic, FLuc modulator, Rab9 promoter act, NPC1 promoter act)
CC(=O)N1CCc2cc(S(=O)(=O)NCCC(=O)Nc3ccc4c(c3)OCCO4)ccc21	SMN2 splice up inconclusive, ELG1 genotoxic inconclusive, FLuc modulator 15.1µM
CC(=O)Nc1nc(COc2ccc3ccccc3c2)cs1	ELG1 genotoxic inconclusive, FLuc modulator 12µM, Rab9 promoter act 6.31µM, NPC1 promoter act 2.82µM
